One test deals with Hek293T. The test is described as follows: Primary qHTS to identify gynecologic anti-cancer compounds using libraries of approved drugs and bioactive compounds (AID 1345084). Also: % is scaled to controls: 0 for no effect and ±100 for the full control effect; nearly all actives have a fitted effect of over 55% in size. The note with it: Gynecologic cancer cell panel viability, ATPlite luminescence, 48 h, control line for the selectivity index; series mostly up to 57.5 µM. Summed up:
(§1)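 ATP-based viability (ATPlite), 1,000 cells/well, 16 h pre-incubation, 48 h compound at 37 C, 5% CO2, 15 min RT before read.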
In general terms: qHTS replaces the single test concentration by a dilution series.

Another test has as its system JEG-3. The test is described as above. The settings on record: Gynecologic cancer cell panel viability, ATPlite luminescence, 48 h; series mostly up to 57.5 µM. Summed up:
as §1
(In general: ATP-based viability assays read luminescence as a measure of living cells.)

The subject of another test is OV90. The description is as above. The note with it: Gynecologic cancer cell panel viability, ATPlite luminescence, 48 h; series mostly up to 57.5 µM. Put shortly:
as §1

Another test has as its system PA-1. Described as above. The settings on record: Gynecologic cancer cell panel viability, ATPlite luminescence, 48 h; series mostly up to 57.5 µM. Put shortly: as §1
The test system of another test is SKOV3. The test is described as above. The settings on record: Gynecologic cancer cell panel viability, ATPlite luminescence, 48 h; series mostly up to 57.5 µM. Summed up: as §1
A further test deals with Tov-21-G. The test is described as above. The note with it: Gynecologic cancer cell panel viability, ATPlite luminescence, 48 h; series mostly up to 57.5 µM. Put shortly: as §1
Another test deals with Tov112D. Described as above. The settings on record: Gynecologic cancer cell panel viability, ATPlite luminescence, 48 h; series mostly up to 57.5 µM. Put shortly:
as §1

A short description of test [1]: Drug repurposing screens with cells derived from glioblastoma tumor samples (AID 1345199). Also: nearly all actives have a fitted effect of over 40% in size. Also: potency is read from the fitted curve at half-maximal effect. As to activity, negative = cell killing: % is scaled to controls: 0 for no effect and ±100 for the full control effect. The note with it: GBM patient neurospheres viability, ATP luminescence, 48 h. Summed up:
(§2)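 Four patient lines of CD133+ GBM neurospheres were screened at several concentrations; hits were retested in those lines plus three slower-growing GBM lines, using 48-hour treatment and ATP-based viability.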

The test system of a further test is astro. The test is described as above. The note with it: viability, ATP luminescence, 48 h; series mostly up to 45.9 µM. Summed up:
as §2

Test [2] concerns the target Nuclear receptor subfamily 1 group I member 2 (Rattus norvegicus) (UniProt Q9R1A7). Put plainly: qHTS assay for small molecule activators of the rat pregnane X receptor (rPXR) signaling pathway (AID 651751; call rule not given here; also: 0% is about no effect). The settings on record: rPXR reporter cells, luciferase (One-Glo), 24 h.
Test [3] in a line: qHTS assay for small molecule activators of the human pregnane X receptor (PXR) signaling pathway (AID 720659; call rule not given here; also: 0% is about no effect). The settings on record: DPX-2 HepG2 CYP3A4-luciferase, 24 h; series mostly up to 92.3 µM.
Where [4] appears, read: at 45.9 µM (top of the series), tumour line B.
Setting [5] is: at 45.9 µM (top of the series), tumour line D.
[6] abbreviates: at 46.1 µM (top of the series), tumour line C.
Setting [7] is: at 46 µM (top of the series), tumour line A.
[8] abbreviates: at 20 µM (top of the series), tumour line C.
Setting [9] is: at 21.2 µM (top of the series), tumour line B.
Where [10] appears, read: at 21.2 µM (top of the series), tumour line D.

Unmarked numbers belong to inactive results. Inconclusive results are not listed. The source made the active and inactive calls. Unless noted, calls follow the shape of the dose curve; as a rule, active = well fitted curve in the direction sought with a large enough effect; inconclusive = small, poorly fitted or top-dose-only effect, or another doubt; inactive = no such curve, though single readings can be large; an effect the other way counts as inactive or inconclusive.

Chain of Nuclear receptor subfamily 1 group I member 2 (Rattus norvegicus) (Q9R1A7 whole entry, looked up): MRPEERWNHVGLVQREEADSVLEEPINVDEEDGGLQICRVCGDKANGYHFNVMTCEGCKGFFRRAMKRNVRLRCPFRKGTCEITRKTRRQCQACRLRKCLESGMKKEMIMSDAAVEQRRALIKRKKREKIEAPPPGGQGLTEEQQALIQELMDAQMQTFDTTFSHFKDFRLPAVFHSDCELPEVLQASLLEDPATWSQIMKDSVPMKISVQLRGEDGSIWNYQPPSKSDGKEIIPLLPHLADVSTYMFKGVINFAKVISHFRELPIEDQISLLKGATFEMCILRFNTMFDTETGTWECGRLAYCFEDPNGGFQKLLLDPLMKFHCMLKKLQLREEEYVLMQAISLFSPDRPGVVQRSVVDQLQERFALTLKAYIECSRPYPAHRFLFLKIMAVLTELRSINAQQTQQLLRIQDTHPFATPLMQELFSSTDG

For the molecule `FC1(F)C(F)(F)C(F)(F)C2(F)C(F)(F)C(F)(F)C(F)(F)C(F)(F)C2(F)C1(F)F` (configuration not stated), the Potency entry with Hek293T, in the test on JEG-3, with OV90, in the test on PA-1, in the test with SKOV3 and in the test with Tov-21-G was “inactive” each time. For the same molecule, the Potency entry with Tov112D and in the test on astro was “inactive” in each case. In addition, the results for the activity, negative = cell killing in test [1] (setting [4]), in [1] (setting [5]) and in test [1] (setting [6]) were -14.2%, -0.34% and -17%, respectively.

With `O=C1[C@H](CC[C@H](O)c2ccc(F)cc2)[C@@H](c2ccc(O)cc2)N1c1ccc(F)cc1`, the Potency entry with Hek293T, in the test with JEG-3, in the test with OV90, with PA-1, with SKOV3 and with Tov-21-G was “inactive” in each case. Besides, the Potency entry in the test on Tov112D and in the test with astro was “inactive” throughout. The activity, negative = cell killing was -11.2% in [1] (setting [4]), -13.5% in test [1] (setting [5]) and 1.66% in test [1] (setting [6]).

As to `Nc1nc(-c2ccccc2)c(Br)c(=O)[nH]1`, the Potency result in the test on Hek293T, in the test on JEG-3, in the test on OV90, in the test on PA-1, in the test with SKOV3 and in the test on Tov-21-G was “inactive” throughout. Moreover, the Potency entry in the test on Tov112D and with astro was “inactive” throughout. In addition, the results for the activity, negative = cell killing in [1] (setting [4]), in test [1] (setting [5]) and in test [1] (setting [7]) were -8.97%, -11.4% and -28.3%, respectively.

Turning to `c1ccc(CC2=NCCN2)cc1`, the Potency entry in the test on Hek293T, in the test on JEG-3, with OV90, in the test on PA-1, in the test with SKOV3 and in the test with Tov-21-G was “inactive” throughout. Moreover, the Potency entry in the test with Tov112D and in the test with astro was “inactive” each time. The activity, negative = cell killing is -9.44% in [1] (setting [8]), -1.18% in test [1] (setting [9]) and -24.9% in test [1] (setting [10]).

Regarding `CCOC(=O)Nc1ccc2c(c1)N(C(=O)CCN1CCOCC1)c1ccccc1S2`, the Potency result with Hek293T, in the test with JEG-3, in the test with OV90, in the test with PA-1, in the test on SKOV3 and with Tov-21-G was “inactive” throughout. In addition, the Potency entry in the test with Tov112D and in the test on astro was “inactive” throughout. Further, the activity, negative = cell killing was -16.1% in test [1] (setting [8]), -11.1% in test [1] (setting [9]) and -19.6% in [1] (setting [10]).

For the molecule `CC(C(=O)O)c1cccc(Oc2ccccc2)c1` (configuration not stated), the Potency entry with Hek293T, in the test with JEG-3, with OV90, with PA-1, in the test on SKOV3 and with Tov-21-G was “inactive” in each case. For the same molecule, the Potency result with Tov112D and with astro was “inactive” throughout. Further, the activity, negative = cell killing was 4.85% in [1] (setting [8]), -4.71% in test [1] (setting [9]) and -19.7% in [1] (setting [10]).

For `Cc1cn([C@H]2C[C@H](F)[C@@H](CO)O2)c(=O)[nH]c1=O`, the Potency entry in the test with Hek293T, in the test on JEG-3, in the test on OV90, in the test with PA-1, with SKOV3 and with Tov-21-G was “inactive” in each case. The Potency entry in the test with Tov112D and with astro was “inactive” in each case. Further, the values for the activity, negative = cell killing in test [1] (setting [4]), in test [1] (setting [5]) and in test [1] (setting [6]) were -16.6%, -21.3% and -27%, respectively.

As to `OC(C#CCN1CCCC1)(c1ccccc1)c1ccccc1`, the Potency result with Hek293T, in the test on JEG-3, in the test on OV90, in the test with PA-1, in the test on SKOV3 and with Tov-21-G was “inactive” throughout. The Potency result with Tov112D and in the test on astro was “inactive” in each case. Besides, the activity, negative = cell killing was -17.2% in test [1] (setting [4]) and -29.1% in test [1] (setting [6]). In test [1] (tumour line A), the Potency is 11.2 µM (active).

As to `N[C@H](C(=O)O)[C@@H](O)c1ccc(O)c(O)c1`, the Potency result in the test on Hek293T, in the test with JEG-3, in the test with OV90, with PA-1, in the test with SKOV3 and in the test on Tov-21-G was “inactive” in each case. Moreover, the Potency result in the test on Tov112D and in the test with astro was “inactive” throughout. Besides, the results for the activity, negative = cell killing in test [1] (setting [4]), in test [1] (setting [5]) and in test [1] (setting [6]) were -8.13%, -33.1% and -8.89%, respectively.

With `C=CCN1CCc2nc(N)sc2CC1`, the Potency entry in the test with Hek293T, in the test on JEG-3, with OV90, with PA-1, with SKOV3 and in the test with Tov-21-G was “inactive” throughout. For the same molecule, the Potency result with Tov112D and with astro was “inactive” throughout. Further, the activity, negative = cell killing in [1] (setting [4]) was -26.9%; in test [1] (setting [5]) it was -19.4%; in test [1] (setting [6]) it was -3.6%.

As to `CCOc1ccccc1C(N)=O`, the Potency entry with Hek293T, in the test with JEG-3, in the test on OV90, in the test with PA-1, in the test with SKOV3 and with Tov-21-G was “inactive” throughout. Also, the Potency result in the test with Tov112D and in the test on astro was “inactive” throughout. Moreover, the activity, negative = cell killing was -5.35% in test [1] (setting [4]), -0.0314% in [1] (setting [5]), -26.8% in [1] (setting [7]) and -1.96% in [1] (setting [6]). Moreover, the max response in test [2] is 2.38%. For the same molecule, the result in test [3] was inactive.

`NC(=O)c1ccccc1O`: the Potency result in the test with Hek293T, in the test on JEG-3, with OV90, in the test with PA-1, in the test on SKOV3 and in the test with Tov-21-G was “inactive” in each case. In addition, the Potency result with Tov112D is “inactive”. Further, the activity, negative = cell killing in test [1] (setting [4]) is -6.32%; in [1] (setting [5]) it was 0.802%; in test [1] (setting [7]), -27.6%; in [1] (setting [6]) it was 4.05%. The max response in [2] was -4.39%. Moreover, the result in test [3] was inactive.

The values above are taken from PubChem BioAssay (NCATS).
